GDH-TPI counter – counter-screen for M. tuberculosis FBA inhibitors: GDH-TPI coupled enzymes; 1.2% of 360,000 active; GDH-TPI coupled enzyme counterscreen, NADH absorbance; inhibition, % at 4.8 µM;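 also: 0% = DMSO wells and 100% = wells lacking the enzyme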
RecA splice inh – Mtb RecA intein splicing inhibition. P9WHJ3. cell-free RecA intein splicing, fluorescence. 0.75% of 290,000 active. inhibition, % (concentration not given with the values); in the data active = inhibition above about 30%; inconclusive = no clear call, values can overlap the other calls;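 also: 0% = vehicle wells and 100% = reference inhibitor control wells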
Mtb bLac sens – beta-lactam sensitization of Mtb H37Rv; M. tuberculosis H37Rv growth with meropenem, percent inhibition; inhibition, % at 25 µM; 0.27% of 330,000 active; AID 434955; call rule not given here;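 also: growth measured after seven days incubation then overnight dye step; 0% = bacteria only wells and 100% = bacteria with antibiotic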
FBA Mtb inh – inhibitors of M. tuberculosis fructose-bisphosphate aldolase. inhibition, % at 1 µM. AID 588726. 2.3% of 360,000 active. purified M. tuberculosis FBA, fluorescence read-out; in the data active = inhibition above about 27%;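 also: 0% = vehicle and 100% = reference inhibitor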
Target sequence (P9WQA3 whole entry, looked up): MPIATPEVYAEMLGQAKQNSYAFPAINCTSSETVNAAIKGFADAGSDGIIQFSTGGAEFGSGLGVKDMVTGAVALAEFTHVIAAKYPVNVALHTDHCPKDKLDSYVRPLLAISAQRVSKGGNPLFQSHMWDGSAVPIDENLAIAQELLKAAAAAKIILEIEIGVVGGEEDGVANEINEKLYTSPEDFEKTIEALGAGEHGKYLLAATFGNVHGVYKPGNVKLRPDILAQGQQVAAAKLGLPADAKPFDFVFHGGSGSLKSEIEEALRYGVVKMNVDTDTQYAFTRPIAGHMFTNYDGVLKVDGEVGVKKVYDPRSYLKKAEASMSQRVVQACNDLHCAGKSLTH
CCHF vOTU inh-1 – CCHFV vOTU protease inhibition | Pep-AMC fluorescence | inhibition, % at 11.5 µM | 0.55% of 370,000 active | AID 651958; also: 0% = vehicle wells with enzyme and 100% = no enzyme wells
GFP chromo cs – counter-screen: blocks GFP chromophore formation; shares compounds with RecA splice inh; cell-free GFP chromophore formation, fluorescence; EC50, µM; 83% of 2,100 active; AID 434968; call rule not given here
CCHF vOTU inh-2 – CCHFV vOTU protease inhibition, confirmation; inhibition, % at 11.5 µM; shares compounds with CCHF vOTU inh-1; Recombinant CCHFV vOTU, Pep-AMC fluorescence; 17% of 1,900 active
An asterisk follows results filed as active; ? = inconclusive; . = no result given. In the library only some 4.2% were active in any assay of this set; here they are far more common. Rule as the data show it, unless noted: active = inhibition above about 30%; inactive = the rest.

SMILES | GDH-TPI counter | RecA splice inh | Mtb bLac sens | FBA Mtb inh | CCHF vOTU inh-1 | GFP chromo cs | CCHF vOTU inh-2
NS(=O)(=O)c1ccc(NC2=CC(=O)C(=O)c3ccccc32)cc1 | 4 | 92* | 5 | -2 | 100* | 2.6* | 102*
Cc1[nH]n(-c2ccccc2)c(=O)c1C(c1cccc([N+](=O)[O-])c1)c1c(C)[nH]n(-c2ccccc2)c1=O | 10 | 85* | 6 | -4 | 41* | 4.8* | -13
COC(=O)c1nc(-c2ccc3c(n2)C(=O)C(N)=C(OC)C3=O)c(N)c(-c2ccc(OC)c(OC)c2O)c1C | 20 | 94* | 66 | 2 | 37* | 0.84* | 106*
COc1ccc(NC2=C(NCCO)C(=O)c3ccccc3C2=O)cc1 | 10 | 56* | 4 | -4 | 88* | 31* | 57*
Cc1cccc(NC(=O)c2cccc3c2-c2ccccc2C3=O)c1C | . | . | . | . | 5 | . | .
CCCNC1=C(N(C(C)=O)c2cccc(F)c2)C(=O)c2ccccc2C1=O | 9 | 63* | 99 | -2 | 70* | 15* | 46*
CC(C)(C)C(=O)OC12CCCN(C1)/C(=C/c1cccnc1)C2 (stereo not given) | . | . | . | . | 3 | . | .
COC(=O)[C@]12C[C@H](CC(=O)N3CCSCC3)C(=O)N(Cc3ccco3)C1=C[C@H](C1CCCC1)O[C@@H]2C | . | . | . | . | -3 | . | .
COc1cc2c(cc1OC)-c1c(OC)c(OC)cc3c1C(C2)N(C)CC3 (stereo not given) | 6 | 71* | -5 | 9 | 38* | 4.3* | 51*
CC1=C/C(=C/N(C)C)C(=O)O1 | -2 | -4 | -1 | 2 | 12 | . | .
CC(=O)Nc1ccc(S(=O)(=O)NC2=C(N3CCN(c4ccc(F)cc4)CC3)C(=O)c3ccccc3C2=O)cc1 | 9 | 45* | 6 | -5 | 77* | 26* | 69*
Cc1[nH]n(-c2ccccc2)c(=O)c1C(c1cccc([N+](=O)[O-])c1O)c1c(C)[nH]n(-c2ccccc2)c1=O | 10 | 93* | 1 | -9 | 33* | 1.3* | -17
C=CCn1c(SCC(=O)c2ccc(-c3ccccc3)cc2)nnc1-c1ccc(OC)cc1 | . | . | . | . | 11 | . | .
Cn1c2ccccc2c(=O)c2ccc(C#Cc3ccccn3)cc21 | . | -30 | 12 | . | -13 | . | .
O=C(COC(=O)c1cccc(F)c1)Nc1cccc(S(=O)(=O)N2CCCCC2)c1 | 8 | . | . | -2 | 10 | . | .
CCCCCCCCN1CCS(=O)(=O)N(Cc2ccc(Cl)cc2)C(C(=O)OC)C1 (stereo not given) | . | . | . | . | 18 | . | .
CC1=C(CC(=O)c2ccccc2)C(=O)c2ccccc2C1=O | 7 | 43* | 100 | 0 | 40* | 26* | 34*
Cc1ccc(C(=O)NNC(=S)NC(=O)COc2ccccc2)cc1 | -1 | -1 | 99 | -1 | -6 | . | .
O=C(Nc1ncnc2sc3c(c12)CCC3)c1ccco1 | 20 | -1 | 12 | 1 | 3 | . | .
CCOc1ccc(C(=O)NCc2ccco2)cc1OCC | 4 | -1 | 5 | 2 | 5 | . | .
CCc1nnc(N/N=C/c2cc(Br)c(O)cc2O)n1N | 24 | 40* | 3 | -2 | 96* | 32* | 14
O=C(NC1(O)C(=O)c2ccccc2C1=O)c1c(Cl)cccc1Cl | 2 | 34* | 62 | 0 | 62* | 36* | 14
Cc1cc(C)c2cc(C#N)c(NCCNC(=O)c3ccccc3)nc2c1 | . | . | . | . | -10 | . | .
COc1ccc(-c2c(-c3cc(OC)cc(OC)c3)n(C)c3ccc(-c4cc(F)cc(OC)c4)cc23)cc1 | 12 | . | -7 | 6 | -2 | . | .
N#CCCn1cc(C(=O)Nc2ccc(C(=O)O)cc2)c(-c2ccc([N+](=O)[O-])cc2)n1 | 14 | 0 | -3 | 1 | -5 | . | .
SMILES | GDH-TPI counter | RecA splice inh | Mtb bLac sens | FBA Mtb inh | CCHF vOTU inh-1 | GFP chromo cs | CCHF vOTU inh-2
COc1ccc(C(O)c2nccc3cc(OC)c(OC)cc23)cc1OC (stereo not given) | -2 | 53* | -11 | -2 | 90* | 25* | -10
Cc1cc(=O)oc2cc(OCC(=O)N3CCC(O)CC3)c(Cl)cc12 | 10 | -2 | 1 | 14 | 4 | . | .
Nc1ccc2c(c1)C(=O)C(=O)c1ccccc1-2 | 1 | 97* | 100 | -4 | 101* | 5.1* | 97*
O=C1C=C(N2CCCCC2)c2ccccc2C1=O | -1 | 98* | -4 | -9 | 82* | 2* | 81*
COc1ccc(CNC(=O)c2cc3c(=O)n4ccccc4nc3n(Cc3cccnc3)c2=N)cc1 | 18 | -27 | -12 | 8 | 1 | . | .
O=[N+]([O-])c1ccc(N2N=C(c3ccccc3)CC2c2ccccc2O)cc1 (stereo not given) | 4 | -54 | 24 | -12 | 9 | . | .
CCNC1=C(Cl)C(=O)c2ccccc2C1=O | -9 | 76* | 75 | -4 | 53* | 33* | 48*
CC(=O)N(C1=C(N2CCOCC2)C(=O)c2ccccc2C1=O)c1ccc(C(=O)O)cc1 | 13 | 61* | 23 | -1 | 52* | 20* | 36*
COC1=C(Nc2ccc(O)cc2)C(=O)c2ccccc2C1=O | 12 | 58* | 7 | -2 | 40* | 13* | 5
CC1=NN(c2ccc(C)c(C)c2)C(=O)C1C(c1cccc(O)c1)C1C(=O)N(c2ccc(C)c(C)c2)N=C1C (stereo not given) | 13 | 95* | 10 | -3 | 42* | 0.91* | 11
Cc1ccc(NC2=CC(=O)C(=O)c3ccccc32)cc1 | 11 | 54* | 99 | -4 | 93* | 1.2* | 70*
CN(C1=C(NC(=O)c2ccccc2)C(=O)c2ccccc2C1=O)C1CCS(=O)(=O)C1 (stereo not given) | 0 | 93* | 8 | -3 | 89* | 2.7* | 78*
COc1ccc(CNc2ccc3cn[nH]c3c2)c(OC)c1OC | 18 | 46* | 15 | 4 | 40* | 1.2* | -18
CN(C)c1ncc(C2=C(Cl)C(=O)C(N3CCCC3)=C(Cl)C2=O)s1 | 18 | 60* | 11 | -3 | 62* | 4.4* | 49*
O=[N+]([O-])c1c(NCCCO)cc(SCc2ccco2)c2nonc12 | 8 | 65* | 80 | -7 | 48* | 27* | 1
COC(=O)[C@]12CCCCC=C1N(Cc1ccc(OC)cc1)C(=O)[C@@H]2CC(=O)N1CCN(C(=O)C2CC2)CC1 | . | . | . | . | 23 | . | .
O=C(Nc1c(-c2ccc(C(F)(F)F)cc2)nc2ncccn12)c1ccccc1 | . | . | . | . | -6 | . | .
O=[N+]([O-])c1cc([N+](=O)[O-])c2c(=Nc3ccccc3)n(-c3ccccc3)n(O)c2c1 | 8 | 74* | 100 | -6 | 31* | 4.1* | 1
O=[N+]([O-])c1ccc(O)c2ncccc12 | -1 | 43* | 82 | -25 | 47* | 25* | 23
Cc1[nH][nH]c(=O)c1C(c1c(C)[nH][nH]c1=O)c1cn(Cc2ccccc2Cl)c2ccccc12 | 0 | 99* | . | -6 | 66* | 0.51* | -7

Screening data from PubChem BioAssay.
